Giardia FBPA inh – blocks Giardia fructose-bisphosphate aldolase activity. A8B2U2. purified Giardia FBPA. Potency, µM (doses to about 59.6 µM), for the others: at the highest dose activity, negative = inhibition, actives largely listed as inhibitors. 290,000 compounds, 0.71% hits. AID 2451; further: potency means the concentration at half of the fitted maximal effect; nearly all actives have a fitted effect of over 55% in size
Target sequence (A8B2U2 whole entry, looked up): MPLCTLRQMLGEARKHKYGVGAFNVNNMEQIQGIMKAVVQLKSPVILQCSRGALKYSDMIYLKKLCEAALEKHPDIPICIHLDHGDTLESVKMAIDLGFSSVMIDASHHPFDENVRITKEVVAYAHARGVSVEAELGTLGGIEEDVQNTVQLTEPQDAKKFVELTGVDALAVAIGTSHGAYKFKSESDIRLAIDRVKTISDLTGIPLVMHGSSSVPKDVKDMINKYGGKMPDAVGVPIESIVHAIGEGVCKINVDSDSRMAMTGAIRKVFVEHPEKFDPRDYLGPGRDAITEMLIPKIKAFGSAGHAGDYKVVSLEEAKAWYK
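Giardia FBPA (40 nM reagent) was preincubated 10 min at RT with compound (up to 57.5 uM final), then substrate plus GAPDH/TPI/NAD/arsenate coupling system with diaphorase/resazurin was added; resorufin fluorescence (525/598 nm) was read after 20 min.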
HCMV inh – inhibitors of human cytomegalovirus; HFF cells, HCMV-luciferase reporter, 72 h; stronger effect = lower value; activity change, negative = inhibition, % at 57.5 µM; 410,000 compounds, 4.5% hits; AID 1259415; in the data active means activity change below about -60%; inconclusive means no clear call, values can overlap the other calls; inactive means above about -39%
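Human foreskin fibroblasts infected with luciferase-reporter HCMV at MOI 1 PFU/cell, compounds at two doses. Luciferase measured 72 h post infection; normalized to buffer-only basal and Salinomycin (10uM) controls.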
Pf growth 96h – P. falciparum growth inhibition at 96 hour, primary screen for plastid delayed-death inhibitors; P. falciparum luciferase reporter growth, 96 h; Potency, µM (top dose mostly 28.7 µM), inactives show at the highest dose activity change, negative = inhibition, actives largely listed as inhibitors; 320,000 compounds, 6.9% hits; further: potency means the concentration at half of the fitted maximal effect
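Parasite growth measured via integrated firefly luciferase reporter in P. falciparum. Infected erythrocytes at 2% hematocrit, 0.05% parasitemia final were treated 96 hours at 37 C under 5% CO2, and luminescence was read.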
Sm TGR inh – inhibitors of Schistosoma mansoni thioredoxin glutathione reductase | 360,000 compounds, 3% hits | Potency, µM (highest dose often 114 µM), inactives show at the highest dose activity change, negative = inhibition, hits mostly inhibitors | Q962Y6 | AID 485364 | purified TGR, DTNB reduction, TNB absorbance 405 nm; further: potency means the concentration at half of the fitted maximal effect; nearly all actives have a fitted effect of over 60% in size
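Kinetic colorimetric format: TGR-catalysed, NADPH-driven DTNB reduction monitored via TNB absorbance. Enzyme dispensed at 20 nM; compound exposure 15 min at room temperature before reaction start.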
Pf growth 48h – inhibits P. falciparum growth in the first generation, 48 h; P. falciparum luciferase growth in erythrocytes, 48 h; Potency, µM (doses to about 28.7 µM), for inactives: top-dose activity change, negative = inhibition, hits mostly inhibitors; 310,000 compounds, 5.9% hits; further: potency means the concentration at half of the fitted maximal effect
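A one-generation exposure of luciferase-tagged malaria parasites in RPMI 1640/Albumax erythrocyte culture, 37 C and 5% CO2. Inhibition is inferred from decreased luminescence after adding detection reagent.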
Numbers without * were called inactive; ? = inconclusive; · = no result shown; [ ] = dose if it differs, or a comment. A selection: hits, their analogues and other compounds. The true share with any hit is near 14%. Unless noted, the call rests on the fitted dose curve; in most records, active means well fitted curve in the direction sought with a large enough effect; inconclusive means small, poorly fitted or top-dose-only effect, or another doubt; inactive means no such curve, though single readings can be large; an effect the other way counts as inactive or inconclusive. On the % scale 0 is the no-effect control and ±100 the full control effect.

SMILES	Giardia FBPA inh	HCMV inh	Pf growth 96h	Sm TGR inh	Pf growth 48h
CC(=O)c1ccc(NC(=O)Nc2ccc([N+](=O)[O-])cc2)cc1	1%	2	?	8%	-9%
Cc1ccc(F)cc1NC(=O)c1ccc(Cn2nc(N3CCN(c4ccccc4)CC3)ccc2=O)o1	·	-73*	·	-20%	·
COc1ccc(C(CNC(=O)c2ccc(-c3ccccc3Cl)o2)N2CCOCC2)cc1 (centres undefined)	·	-5	?	-2%	15µM*
O=C(Cc1cccc2ccccc12)NCC(=O)N1CCN(CC(=O)Nc2ccc(F)cc2)CC1	·	45	·	·	·
CC(=O)N1c2ccc(S(=O)(=O)NCC3CCC(C(=O)Nc4cccc(F)c4)CC3)cc2CC1C (centres undefined)	·	-77*	·	-2%	·
Cc1ccc(C2=NCC(C)n3nc4ccccc4c32)cc1 (centres undefined)	·	-9	·	·	·
O=C(Nc1cccc(F)c1)N1CC=C(n2c(=O)[nH]c3ccccc32)CC1	-3%	-11	32%	-4%	10µM*
Cc1nnc(SCc2nnc(-c3ccccc3Br)o2)n1-c1ccccc1	-3%	-22	?	-4%	10µM*
Cc1ccc(NC(=O)CSc2nnc(C)n2CC2CCCO2)cc1 (centres undefined)	1%	-28	22%	17%	13%
COc1ccc(CNc2nc3ccccc3n2Cc2ccccc2)cc1OC	4%	-7	-7%	13%	1%
CCCNC(=O)C1CCC(Cn2c(=O)c3sccc3n(CC(=O)N3CCCC(C)C3)c2=O)CC1 (centres undefined)	·	?	·	7%	·
COc1ccc(NS(=O)(=O)c2cc(NC(=O)/C=C/c3cccs3)ccc2N2CCOCC2)cc1	-3%	-26	7.4µM*	-5%	?
COc1ccc(COC(=O)CCS(=O)(=O)c2ccc(C)cc2)cc1	·	4	60%	-20%	-6%
Cc1cc(Cl)ccc1NC(=O)/C=N/O	0%	3	3%	0%	1.9µM*
CCOC(=O)C1(Cc2ccc(Cl)cc2)CCN(CCCn2cccn2)CC1	0%	-62*	96%	-2%	-19%
O=C(C1CC1)N1N=C(c2ccc(F)cc2)CC1(O)C(F)(F)F (centres undefined)	7%	-3	12µM*	4%	13%
O=C(NCCCO)NC12CC3CC(CC(C3)C1)C2	-3%	-24	?	-1%	·
CCC1CN(C(=O)Nc2ccc(C(=O)O)cc2)c2cc(Cl)ccc2O1 (centres undefined)	·	-16	·	-1%	·
O=C(CCl)N(c1ccc(Cl)cc1)c1c[nH]c2ccccc12	1%	-105*	·	0.71µM*	2.3µM*
C=C(C)c1cccc(C(C)(C)NC(=O)N2CCN(CC(N)=O)CC2)c1	-1%	-3	4%[5.75 µM]	45µM*	-20%
COc1ccc(-c2cc(C(=O)OCC(=O)c3ccc(C)cc3)c3cccc(Cl)c3n2)cc1	·	-8	·	-1%	·
Cc1ccc(C(C)C)cc1NC(=O)Nc1ccc([N+](=O)[O-])cc1	-9%	-102*	3.3µM*	10%	4.1µM*
CCOC(=O)/C(=N\Nc1ccc(OC)cc1)c1csc(Nc2ccccc2)n1	-6%	-34	10µM*	-9%	·
O=C(Nc1cccc2ccccc12)N1CCN(Cc2ccccc2)CC1	-9%	-27	10µM*	-3%	-15%
COc1ccccc1/C=N/OCc1ccc(C#N)cc1	5%	1	40%	-1%	11%
Cc1oc(-c2ccc(Cl)cc2)nc1CS(=O)CC(=O)NC1CCCC1 (centres undefined)	·	-13	?	8.9µM*	24%
COc1ccc(NS(=O)(=O)c2cc(NC(=O)/C=C/c3ccccc3OC)ccc2N2CCCCC2)cc1	0%	-12	1µM*	-5%	1µM*
Cc1ccc(C(=O)NCc2ccco2)cc1	-1%	26	-11%	9%	-7%
C=CCc1ccccc1OCC(O)CNC(C)C (centres undefined)	-2%	-9	?	25µM*	13µM*
COc1ccc(C(CNC(=O)Cc2ccc(Cl)c(Cl)c2)N2CCCCC2)cc1 (centres undefined)	·	-5	2.1µM*	1%	?
